The full list was thinned out, with hits kept by preference.
Tb PYK inh – inhibitors of Trypanosoma brucei pyruvate kinase | Q57TT1 | TbPYK enzyme, Kinase-Glo Plus ATP luminescence, 45 min | Potency, µM (titrated, usually from 76.8 µM), hits mostly inhibitors | hit rate 0.12% among 410,000; further: nearly all actives have a fitted effect of over 50% in size
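Activity of T. brucei pyruvate kinase was followed by Kinase-Glo Plus luminescence after the enzyme reacted 45 min at room temperature with 130 uM ADP (final) and substrate. Test compounds were added before ADP at multiple concentrations.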
CHX counter – counter-screen for Shiga toxin inhibitors: cycloheximide protein synthesis inhibition; max response, %; cell reporter, cycloheximide protein synthesis inhibition counterscreen; AID 2314; hit rate 12% among 300,000; in the data active means max response mostly above about 13%, no sharp cut-off; inactive means mostly below about 14%; further: read at 38.3 µM for the half of the compounds with a filed dose
LmPK inhibitor – blocks Leishmania mexicana pyruvate kinase activity; Q27686; Potency, µM (highest dose often 57.5 µM), usual class: inhibitors; hit rate 0.37% among 290,000; purified LmPK, Kinase-Glo ATP luminescence, 1 h; AID 1721
Target sequence (Q27686 whole entry, looked up): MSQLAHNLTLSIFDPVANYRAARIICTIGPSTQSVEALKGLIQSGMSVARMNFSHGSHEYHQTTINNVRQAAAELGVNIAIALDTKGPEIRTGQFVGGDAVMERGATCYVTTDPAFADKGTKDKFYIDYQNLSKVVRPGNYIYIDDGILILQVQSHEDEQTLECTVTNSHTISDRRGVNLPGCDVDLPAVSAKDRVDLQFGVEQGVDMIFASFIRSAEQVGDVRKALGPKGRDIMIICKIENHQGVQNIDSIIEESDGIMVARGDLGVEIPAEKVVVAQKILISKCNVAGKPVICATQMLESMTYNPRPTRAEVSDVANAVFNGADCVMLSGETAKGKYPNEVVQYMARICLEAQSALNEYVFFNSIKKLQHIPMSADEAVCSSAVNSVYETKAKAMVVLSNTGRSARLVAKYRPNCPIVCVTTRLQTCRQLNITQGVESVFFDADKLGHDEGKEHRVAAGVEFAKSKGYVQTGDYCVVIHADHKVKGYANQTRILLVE
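Purified LmPK (0.1 nM) converted ADP (0.1 mM) to ATP with PEP (0.5 mM) in imidazole buffer pH 7.2 with KCl and MgCl2, 1 h at room temperature. ATP was read by Kinase-Glo luminescence; data normalized to uninhibited and no-enzyme controls.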
Shiga inhibitor – blocks Shiga toxin action in Vero cells; hit rate 9.2% among 290,000; inhibition, % at 38.7 µM; Vero cells, Shiga toxin protein synthesis inhibition reporter; in the data active means inhibition mostly above about 28%, no sharp cut-off; inactive means mostly below about 43%
NS1 function inh – influenza NS1 inhibition. Potency, µM (top dose mostly 46.1 µM). hit rate 0.4% among 270,000; calls by dose curve; further: actives are rising curves; nearly all actives have a fitted effect of over 50% in size
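Recovery from NS1-induced slow growth read by OD600 in budding yeast switched to galactose assay medium (pH 6.0, -URA) at 1:100 dilution. Compound 23 nl per well; the matching strain lacking NS1 serves as control.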
SARS PLpro yeast – blocks SARS-CoV papain-like protease in a yeast assay. Potency, µM (doses to about 32.9 µM), actives largely listed as activators. hit rate 0.19% among 330,000. S. cerevisiae expressing SARS-CoV PLpro, growth rescue; calls by dose curve; further: nearly all actives have a fitted effect of over 55% in size
Numbers stand for hits; 0 = inactive; ? = inconclusive; - = no result given; + = active, no number. Unless noted, the call rests on the fitted dose curve; in most records, active means well fitted curve in the direction sought with a large enough effect; inconclusive means small, poorly fitted or top-dose-only effect, or another doubt; inactive means no such curve, though single readings can be large; an effect the other way counts as inactive or inconclusive.

SMILES	Tb PYK inh	CHX counter	LmPK inhibitor	Shiga inhibitor	NS1 function inh	SARS PLpro yeast
Cc1ccccc1NCC(=O)c1ccc(Br)cc1	0	0	0	0	0	0
CCCn1c(=N)n(CC(=O)c2cccs2)c2ccccc21	0	0	0	0	0	0
CC(C)(C)NC(=O)c1ccc2nccnc2c1	0	0	0	0	0	0
COc1cccc(/C=C/C(=O)c2ccc(NC3=NCCCS3)cc2)c1	0	0	0	0	-	0
O=C(Nc1ccc(Oc2ccccc2)nc1)C1CCCCN1Cc1ccc(O)cc1 (centres undefined)	-	19.5	0	0	0	0
c1ccc(Nc2nnc(-c3cccc4ccccc34)o2)cc1	0	35.6	0	54.1	0	0
Cc1ccc(/C=N/Nc2ccc(F)cc2)s1	0	23	0	68	0	0
COc1ccccc1-c1nnc(NC(=O)C(C)SC2=NCCS2)s1 (centres undefined)	0	0	0	0	0	0
Cc1ccc(Cn2cc(/C=C(/C#N)C(=O)Nc3cccc(Cl)c3)c3ccccc32)cc1	0	-	-	-	-	-
Cc1ccc(-c2cc(-c3ccc(F)cc3)n[nH]2)c(O)c1	0	51	0	101	0	0
O=C(CCS(=O)(=O)c1ccccc1)Nc1ccc(-c2nc3ccccc3s2)cc1	0	33	0	0	0	0
CN(C)c1ccc(C(=O)/C=C/c2ccc(Br)cc2)cc1	0	23	0	58	0	0
Cc1coc(C)c1C(=O)Nc1ccc2ccccc2c1	0	63.8	0	90.1	0	0
O=C(CSc1cccc[n+]1[O-])Nc1cc([N+](=O)[O-])ccc1Cl	0	0	0	0	-	0
COCC(=O)N/N=C/c1c(C)[nH]n(-c2ccccc2)c1=O	0	0	0	0	-	0
Cn1c(CSc2nc3ccccc3n2C)nc2ccccc21	0	19	0	0	0	0
CC(C)(C)C1CCc2sc(C(=O)NNC(=O)CCl)cc2C1 (centres undefined)	0	59	0	109	-	?
CN1CCN(C(CNC(=O)C(=O)Nc2ccc(Cl)cc2)c2cccnc2)CC1 (centres undefined)	0	-	-	-	-	-
Cc1ccc(C(=O)Nc2sc3c(c2C#N)CCCCC3)cc1C	0	24	0	43	0	0
O=C(NCCc1ccccc1)c1ccccc1F	0	35.5	0	108.8	0	0
O=C(NC12CC3CC(CC(C3)C1)C2)c1ccc([N+](=O)[O-])o1	0	11	0	0	0	0
Cc1nc(N)nc(N/N=C/c2ccccc2)n1	0	14	0	41	0	0
COc1ccc(C(=O)N(Cc2cc(OC)c(OC)c(OC)c2)CC2CCCO2)cc1 (centres undefined)	0	-	-	-	-	-
CN1CCCN(C(=O)/C=C/c2ccc(F)cc2)CC1	0	16	0	0	0	0
O=C(/C=C/NCC(=O)c1ccccc1)c1ccc(Br)cc1	0	0	0	45	0	0
SMILES	Tb PYK inh	CHX counter	LmPK inhibitor	Shiga inhibitor	NS1 function inh	SARS PLpro yeast
O=C(NCc1ccc(Cl)cc1)C1CC(O)CN1S(=O)(=O)c1ccc(Cl)cc1 (centres undefined)	0	0	0	0	0	0
COc1cc(CNCc2cccnc2)ccc1OCc1ccccc1	0	36	0	76	-	0
CC1CCC(NC(=O)CC(NC(N)=O)c2ccccc2Cl)CC1 (centres undefined)	0	31.3	0	0	?	0
Cc1onc(C(=O)Nc2ccccc2C(F)(F)F)c1[N+](=O)[O-]	0	0	0	0	0	0
O=[N+]([O-])c1cc(Cl)ccc1NCCNS(=O)(=O)c1ccccc1	0	19	0	36	0	0
O=C(O)CCC1COc2ccccc2O1 (centres undefined)	0	0	0	0	0	0
COc1ccc(/C=C/C2=Nc3ccccc3NC(C)(C)C2)cc1OC	0	42	0	59	0	0
C=CCc1ccc(OCCOCCN(C)C)c(OC)c1	0	0	0	0	0	0
Cc1nc(NC(=O)CN2CC(C)OC(C)C2)sc1C(=O)N(C)C (centres undefined)	0	0	0	0	0	0
O=S(=O)(c1ccc2c(c1)OCCO2)N1CCN(c2nc3ccccc3s2)CC1	0	0	0	0	0	0
O=[N+]([O-])c1ccc2nc(-c3ccc(Cl)cc3)[nH]c2c1	0	91.5	0	+	0	0
COc1ccccc1OCCC(=O)Nc1nc(C)cs1	0	15	0	0	0	0
Nc1ccc2ncccc2c1N	0	28	0	42	0	0
COc1ccc(-c2nc(S(=O)(=O)c3ccc(C)cc3)c(NCc3ccccc3)o2)cc1	0	-	-	-	-	-
O=C(CSCc1ccccc1)Nc1nccs1	0	18	0	0	0	0
Nc1nc(SCc2ccccc2Cl)ns1	0	17	0	58	0	0
Oc1ccc(/C=N/n2cc(-c3ccccc3)[nH]c2=S)cc1	?	0	0	0	-	0
NC(=O)c1ccc([N+](=O)[O-])cc1Cl	0	-	-	-	-	-
O=C(Nc1ccc(-c2nc3cccnc3s2)cc1)c1ccc(Cl)nc1	0	34	0	68	0	0
C/C(=N/NC(=O)c1ccc2c(c1)OCO2)c1ccc(NC(=O)C(F)(F)F)cc1	0	41.2	0	35.6	0	0
CCCC[C@H]1CCCO[C@@](C(=O)NCc2ccccn2)(C(F)(F)F)C1	-	0	-	0	-	-
O=C(NCCCN1CCCC1=O)c1csc2ccccc12	0	11.9	0	0	0	0
O=S(=O)(NCc1nc2cccnc2n1Cc1ccccc1)c1ccc2c(c1)CCCC2	0	-	-	-	-	-
CC1=CSC2=NC(=O)/C(=C/c3cccc(OC(=O)c4ccco4)c3)C(=N)N12	0	0	0	34	0	0
O=C(NCCc1ccccn1)c1ccc2nc(Cc3ccccc3F)oc2c1	0	62	0	105	0	0
SMILES	Tb PYK inh	CHX counter	LmPK inhibitor	Shiga inhibitor	NS1 function inh	SARS PLpro yeast
CS(=O)(=O)n1nc(-c2ccc(Cl)cc2)nc1SCc1ccccc1	0	39	0	73	0	0
COC(=O)c1ccccc1NC(=O)COC(=O)c1ccccc1N=Nc1ccc(N(C)C)cc1	0	0	0	0	0	0
O=C(N/N=C\C=C\c1ccc(Br)cc1)c1ccc2c(c1)OCO2	0	9.9	0	22.5	0	0
O=[N+]([O-])c1ccc(NN=Cc2cccc3ccccc23)nc1	0	-	-	-	-	-
CN(C)C1CCc2[nH]c3ccc(NC(=O)c4ccc(F)cc4)cc3c2C1 (centres undefined)	-	0	-	0	-	-
CS/C(N)=N/N=C/c1cc(C)ccc1O	0	38.1	0	61.0	0	0
Nc1ccc2nc(COc3ccccc3)[nH]c2c1	0	9.9	0	0	0	0
CC(=O)Nc1ccc(NC(=O)CSc2ccc(C)cc2)cc1	0	0	0	0	0	0

High-throughput results as filed in PubChem BioAssay.
